# PubChem BioAssay (EPA / NIEHS)
# The source made the active and inactive calls. Rule for the calls: active = hit-call score of the fitted dose curve at least 0.9, where 1 is the maximum; inactive = score below 0.9.
# Experiment: APR_HepG2_MicrotubuleCSK_24hr: Apredica 24-hour HepG2 Assay for Microtubule CSK Stabilty (AID 2282909)
# Conditions: HepG2 microtubule cytoskeleton imaging, actives raise or lower the signal
# Procedure: APR_HepG2_24hr is a cell-based, multiplexed-readout assay that uses HepG2, a human liver cell line, with measurements taken at 24 hours after chemical dosing in a 384-well plate.APR_HepG2_MicrotubuleCSK_24hr is one of 10 assay component(s) measured or calculated from the APR_HepG2_24hr assay. It is designed to make measurements of protein conformation, a form of conformation reporter, as detected with fluorescence intensity signals by HCS Fluorescent Imaging technology.Data from the assay component APR_HepG2_MicrotubuleCSK_24hr was analyzed into 1 assay endpoint. This assay endpoint, APR_HepG2_MicrotubuleCSK_24hr, was analyzed with bidirectional fitting relative to DMSO as the negative control and baseline of activity. Using a type of conformation reporter, measures of protein for gain or loss-of-signal activity can be used to understand the signaling at the cellular-level. Furthermore, this assay endpoint can be referred to as a primary readout, because this assay has produced multiple assay endpoints where this one serves a signaling function. To generalize the intended target to other relatable targets, this assay endpoint is annotated to the cell morphology intended target family, where the subfamily is cell conformation.
# Cells were treated with dimethyl sulfoxide (DMSO) as a solvent control at a final concentration of 0.5% v/v or with compounds in DMSO with a resulting final DMSO concentration of 0.5% v/v. Compound treatment was done at concentrations of 0.39, 0.78, 1.56, 3.12, 6.24, 12.5, 25, 50, 100, and 200 uM in duplicate on each plate. Cells were treated with compounds for 1, 24, or 72 hr. Carbonyl […] m-chloro-phenylhydrazone (CCCP) and taxol were used as positive controls for mitochondrial function and cytoskeletal stability, respectively; DMSO served as the negative control for this experiment. Cells were fixed by the direct addition of 50 uL formaldehyde in Hank's Balanced Salt Solution (HBSS) to a final concentration of 3.7%. After incubation in the fixation medium for 30 min at room temperature (293-298 K), cells were rinsed twice with HBSS and treated with cell permeabilization buffer (16 uL of 0.5% Triton X-100) for 10 min at room temperature (293-298 K) before labeling. For mitochondrial membrane potential and mitochondrial measurements, pre-fixed cells were incubated with 50 uL of MitoTracker Red CMXRos (Invitrogen) at a concentration of 250 nM for 30 min before fixation. In the remaining cases, post-fixed cells were labeled by incubation with a multiplexed mixture of primary antibodies in HBSS for 60 min at room temperature (293-298 K) to detect immunoreactivity of c-Jun (1:500), phospho-histone H3 (1:100), phospho-histone H2A.x (1:200), p53 (1:400), alpha-tubulin (1:200) and Hoechst 33342 (2 ug/mL). Cells were labeled for multiplexed imaging on two separate plates: a) Hoechst 33342, MitoTracker Red, phospho-histone H3, and alpha-tubulin, and b) Hoechst 33342, phospho-histone H2A.x, and c-Jun. A final rinse with HBSS (50 uL) was performed before analysis. The primary and secondary antibodies for the proteins were phospho-histone H3 (rabbit anti-phospho-histone H3 and FITC-donkey anti-rabbit IgG), phospho-histone H2A.x (mouse anti-phospho-histone H2A.x and FITC-donkey anti-mouse IgG), c-Jun (rabbit anti-phospho-c-Jun and Cy3-donkey anti-rabbit IgG), p53 (sheep anti-p53 and Cy5-donkey anti-sheep IgG), alpha-tubulin (mouse anti-alpha-tubulin and Cy5-donkey anti-mouse IgG). These antibodies are available as the CellCiphr HepG2 assay kit (Millipore).Digital images of each well were captured using a Cellomics ArrayScan VTI (Thermo Scientific Cellomics) (0.8 NA objective, 0.63x optical coupler, and XF-93 filter set) at 20x magnification. The images were acquired using the autofocus feature of the ArrayScan instrument, which entails the following steps. First, the camera focuses on channel 1 (Hoechst 33342), where nuclei are identified. Second, a Z offset of 1 um is used for capturing mitochondria (MitoTracker Red). […]
Compound,outcome,AC50
NS(=O)(=O)C(F)(F)C(F)(F)C(F)(F)C(F)(F)C(F)(F)C(F)(F)C(F)(F)C(F)(F)F,inactive,–
Nn1cnnc1,inactive,–
CCCCCCCCOC(=O)c1ccccc1C(=O)OCCCCCCCC,inactive,–
CCC(C)(CC)c1cc(NC(=O)c2c(OC)cccc2OC)on1,inactive,–
Cc1ccccc1CO[C@@H]1C[C@@]2(C(C)C)CC[C@]1(C)O2,inactive,–
CCOC(=O)C(O)(c1ccc(Cl)cc1)c1ccc(Cl)cc1,–,89.7 µM (active)
Clc1ccc(C(Cl)(Cl)Cl)cc1,inactive,–
Oc1ccc(C(c2ccc(O)cc2)(C(F)(F)F)C(F)(F)F)cc1,inactive,–
O=S(=O)(O)C(F)(F)C(F)(F)C(F)(F)C(F)(F)C(F)(F)C(F)(F)F,inactive,–
CC#Cc1cc(C)nc(Nc2ccccc2)n1,inactive,–
CN(C)CCO,inactive,–
O=NN(c1ccccc1)c1ccccc1,inactive,–
CC(c1ccc(O)cc1)(c1ccc(O)cc1)c1ccc(O)cc1,inactive,–
CCC(C)(c1ccc(O)cc1)c1ccc(O)cc1,inactive,–
CCC(=O)O[C@H]1CC[C@H]2[C@@H]3CCC4=CC(=O)CC[C@]4(C)[C@H]3CC[C@]12C,inactive,–
ClC(Cl)=C(c1ccc(Cl)cc1)c1ccc(Cl)cc1,inactive,–
CCCN(CCC)N=O,inactive,–
CCNc1nc(NC(C)C)nc(SC)n1,inactive,–
Oc1ccc(Cl)cc1Cl,inactive,–
ClC1=C(Cl)[C@]2(Cl)[C@@H]3[C@@H](Cl)[C@H]4O[C@H]4[C@@H]3C1(Cl)C2(Cl)Cl,–,82.1 µM (active)

Compound,outcome,AC50
Cc1cccc([N+](=O)[O-])c1,inactive,–
c1ccc(-c2ccccc2)cc1,inactive,–
CCCCCCCCCc1ccc(O)cc1,inactive,–
Cc1ccc(O)c(C)c1,inactive,–
O=C(N[C@H]1CN2CCC1CC2)c1cc2ccoc2cn1,inactive,–
O=C(NC(=O)c1c(F)cccc1F)Nc1cc(Cl)c(OC(F)(F)C(F)F)c(Cl)c1,inactive,–
ClC1=C(Cl)[C@]2(Cl)[C@@H]3[C@@H]4C[C@@H]([C@H]5O[C@@H]45)[C@@H]3[C@@]1(Cl)C2(Cl)Cl,inactive,–
CCOCCOC(C)=O,inactive,–
CCOP(=S)(OCC)SCSC(C)(C)C,inactive,–
CCCCCCOC(=O)c1ccccc1C(=O)OCCCCCC,inactive,–
Nc1ccc(-c2ccc(N)cc2)cc1,inactive,–
Cc1cccc(C)c1N,inactive,–
Clc1ccc(Cl)cc1,inactive,–
N#Cc1ccc(N(CC(N)=O)CC(F)(F)F)cc1C(F)(F)F,inactive,–
COc1ccc(O)c(C(C)(C)C)c1,inactive,–
CC1=C2C[C@H]3[C@@H](CC=C4C[C@@H](O)CC[C@@]43C)[C@@H]2CC[C@]12O[C@@H]1C[C@H](C)CN[C@H]1[C@H]2C,inactive,–
C=CC(=O)NCNC(=O)C=C,inactive,–
COS(=O)(=O)OC,inactive,–
O=C(O)C(F)(F)C(F)(F)C(F)(F)C(F)(F)C(F)(F)C(F)(F)C(F)(F)C(F)(F)C(F)(F)F,inactive,–
c1cc2ccc3cccc4ccc(c1)c2c34,inactive,–
